Test results from PubChem BioAssay (NCATS).
Values joined by “and” are separate entries in the source; they are usually repeats but may differ in a detail not shown here. Identical values can stand only once. Results filed as inconclusive are left out. Active and inactive are the calls of the source. Unless noted, the call rests on the fitted dose curve; in most records, active means well fitted curve in the direction sought with a large enough effect; inconclusive means small, poorly fitted or top-dose-only effect, or another doubt; inactive means no such curve, though single readings can be large; an effect the other way counts as inactive or inconclusive.

How the values were obtained:
[1] = Cellular Toxicity (caspase-3) HUV-EC-C (AID 656);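 further: 0% = DMSO basal and 100% = 100 µM tamoxifen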
Procedure, shortened: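 Concentration-dependent caspase 3/7 induction was assessed in HUV-EC-C cells exposed for 16 hours. Data scaled between DMSO and tamoxifen (100 uM) controls.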

[2] = Cellular Toxicity (caspase-3) H-4-II-E (AID 663); conditions: Potency: caspase-3 activation;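 further: cells exposed to compound for 16 hr before readout; 0% = DMSO basal and 100% = 100 µM tamoxifen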
Procedure, shortened: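 Luminescence from caspase-cleaved aminoluciferin substrate, read 20 min after reagent addition, reports caspase 3/7 activation in rat H-4-II-E cells after 16 hr compound exposure. Normalized to DMSO (basal) and 100 uM tamoxifen (100%); AC50 from Hill fits.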

[3] = MultiTox-Fluor Cytotoxicity Assay - LYMP1-002 - Dead Cells (AID 960);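 further: cells exposed to compound for 16 h at 37 °C; nearly all actives have a fitted effect of over 60% in size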
Procedure, shortened: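 LYMP1-002 cells 2500/well; 5 hr 37 C pre-incubation; compound 16 hr 37 C; MultiTox-Fluor reagent 60 min RT; dead-cell fluor Ex/Em 485/520. Norm. to DMSO (0%) vs 15 uM tetraoctylammonium bromide (100%); Hill AC50.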

[4] = Cell Viability - LYMP2-004 (AID 966);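 further: plate controls were DMSO only for no effect and tetraoctylammonium bromide control for full effect; nearly all actives have a fitted effect of over 65% in size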
Procedure, shortened: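 Cells seeded 2500/well, rested 5 hr at 37 C, dosed across a concentration series, incubated 24 hr at 37 C, then CellTiter-Glo added for 30 min at room temperature and luminescence read. Hill fitting gave AC50.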

[5] = Cell Viability - LYMP2-005 (AID 967);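 further: series mostly up to about 92 µM; plate controls were DMSO only for no effect and 92 µM tetraoctylammonium bromide control for full effect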
Procedure, shortened: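 Luciferase-based ATP quantitation served as the viability measure in human lymphoblastoid LYMP2-005 cells exposed to test compounds for 24 h at 37 C in complete culture medium. Potency (AC50) was obtained by fitting concentration-response curves with the Hill equation.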

[6] = Cell Viability - LYMP2-013 (AID 970);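 further: series mostly up to about 92 µM; 0% = DMSO only and full inhibition = tetraoctylammonium bromide control; nearly all actives have a fitted effect of over 55% in size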
Procedure, shortened: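 qHTS; 2500 lymphoblastoid cells/well; 5 hr 37 C settle; cpd 24 hr 37 C; CellTiter-Glo, 30 min RT; luminescence. AC50 = Hill fit.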

[7] = Cell Viability - LYMP2-025 (AID 976);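 further: series mostly up to about 92 µM; plate controls were DMSO only for no effect and tetraoctylammonium bromide control for full effect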
Procedure, shortened: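 Seed 2500 LYMP2-025 cells/well; 5 hr at 37 C; add compound; 24 hr at 37 C; add CellTiter-Glo; 30 min RT; read luminescence. AC50 from Hill-modelled concentration-response.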

[8] = Cell Viability - LYMP2-007 (AID 979);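 further: cells exposed to compound for 24 h before reading; 0% = DMSO only and the negative end = 92 µM tetraoctylammonium bromide; nearly all actives have a fitted effect of over 60% in size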
Procedure, shortened: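 Luminescent ATP signal (CellTiter-Glo) serves as the viability read-out after 24 hr compound treatment of lymphoblastoid cells in complete medium at 37 C. Concentration-response data were fitted to the Hill equation to give AC50 values.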

[9] = Cell Viability - LYMP2-014 (AID 983);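 further: series mostly up to about 92 µM; plate controls were DMSO only for no effect and 92 µM tetraoctylammonium bromide for full effect; nearly all actives have a fitted effect of over 50% in size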
Procedure, shortened: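 Luminescent ATP signal (CellTiter-Glo, 30 min at room temperature) serves as the viability read-out after 24 hr compound exposure at 37 C. Cells were seeded at 2500 per well and settled 5 hr beforehand.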

[10] = Cell Viability - LYMP2-018 (AID 985);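 further: plate controls were DMSO only for no effect and tetraoctylammonium bromide at 92 µM for full effect; nearly all actives have a fitted effect of over 50% in size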
Procedure, shortened: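 Luminescent ATP signal (CellTiter-Glo, read after 30 min at room temperature) reports viable cells after 24 hr compound treatment at 37 C. Concentration-response data were fitted to the standard Hill equation for AC50.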

[11] = Cell Viability - LYMP2-022 (AID 987);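 further: 0% = DMSO alone and full effect = tetraoctylammonium bromide at 92 µM; nearly all actives have a fitted effect of over 55% in size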
Procedure, shortened: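 qHTS: human lymphoblastoid cells 2500/well; 5 hr 37 C; cpd added; 24 hr 37 C; CellTiter-Glo, 30 min RT; luminescence. AC50 via Hill fit; tetraoctylammonium bromide positive ctrl.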

[12] = Cell Viability - LYMP2-024 (AID 988);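 further: plate controls were DMSO only for no effect and 92 µM tetraoctylammonium bromide for full effect; nearly all actives have a fitted effect of over 60% in size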
Procedure, shortened: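 Steps: seed 2500 cells/well, 5 hr 37 C; add compound, 24 hr 37 C; add CellTiter-Glo, 30 min room temperature; read luminescence. AC50 derived by Hill modelling of concentration-dependent ATP loss.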

[13] = qHTS assay for small molecule agonists of retinoid X receptor alpha signaling (AID 588544); conditions: HEK293T RXRa-UAS-bla, beta-lactamase reporter, 18 h; 530 nm emission
[14] = target: Thyroid hormone receptor beta (Homo sapiens) (UniProt P10828); assay: qHTS assay for small molecule agonists of thyroid hormone receptor beta signaling (AID 588545; calls by dose curve;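 further: 0% = DMSO only and 100% = 10 nM T3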)
Sequence of Thyroid hormone receptor beta (Homo sapiens) (P10828 whole entry, looked up): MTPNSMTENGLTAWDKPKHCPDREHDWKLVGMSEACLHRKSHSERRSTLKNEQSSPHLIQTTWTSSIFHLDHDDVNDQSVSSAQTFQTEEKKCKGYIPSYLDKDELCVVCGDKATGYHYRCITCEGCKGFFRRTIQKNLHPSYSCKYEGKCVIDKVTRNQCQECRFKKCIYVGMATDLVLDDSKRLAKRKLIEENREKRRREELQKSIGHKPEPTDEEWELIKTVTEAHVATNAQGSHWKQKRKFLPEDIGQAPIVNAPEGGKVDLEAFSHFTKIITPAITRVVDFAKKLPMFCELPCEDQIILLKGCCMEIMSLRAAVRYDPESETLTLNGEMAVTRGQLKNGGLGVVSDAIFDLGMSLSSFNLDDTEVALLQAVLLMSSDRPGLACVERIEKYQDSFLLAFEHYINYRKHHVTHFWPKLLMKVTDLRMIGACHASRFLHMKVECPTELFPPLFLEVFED
Procedure, shortened: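 Stimulation of a TR-driven beta-lactamase reporter was quantified in GripTite HEK 293 cells. Compound series ran for 18 hrs; curves were normalized to T3 and DMSO controls and fitted to yield EC50.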

[15] = qHTS assay for small molecule antagonists of retinoid X receptor alpha signaling (AID 588546); conditions: HEK293T RXRa-UAS-bla, beta-lactamase ratio, antagonist mode; measured here: W530 green channel, cytotoxicity proxy;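 further: cells stimulated with 9-cis-retinoic acid as agonist; on the % scale 0 is the no-effect control and ±100 the full control effect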
Procedure, shortened: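 Beta-lactamase reporter inhibition, read as CCF4 fluorescence ratio (ex 405, em 460/530 nm) after 2 h at RT. HEK293T UAS-bla cells, 2500/well, were stimulated with 9-cis-RA at 500 or 100 nM final alongside test compound for 18 h at 37 C.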

[16] = target: Thyroid hormone receptor beta (Homo sapiens) (UniProt P10828); assay: qHTS assay for small molecule antagonists of thyroid hormone receptor beta signaling (AID 588547; active means well fitted inhibition curve with a large enough effect in the signal ratio, with a control signal flat, not every such curve was filed as active; the % refers to the signal ratio;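 further: cells stimulated with 0.4 nM T3 agonist during compound exposure; series mostly up to about 77 µM; on the % scale 0 is the no-effect control and ±100 the full control effect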); conditions: TR-UAS-bla HEK293, beta-lactamase ratio, antagonist mode, 18 h
Procedure, shortened: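 TR-UAS-bla GripTite HEK293 cells in 2% charcoal/dextran FBS medium were preincubated 4 h at 37 C, given compound (0.59 nM to 92 uM) plus 0.4 nM T3 (final) for 18 h, then CCF4 for 2 h at RT; Hill fit gave IC50.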

[17] = target: Tumor necrosis factor (Homo sapiens) (UniProt P01375); assay: qHTS assay to identify small molecules that stimulate Tumor Necrosis Factor-alpha (TNF-alpha) secretion (AID 651757; active means well fitted curve in the direction sought with a large enough effect in the signal ratio; the % refers to the signal ratio; further: 0% is about no effect)
Sequence of Tumor necrosis factor (Homo sapiens) (P01375 whole entry, looked up): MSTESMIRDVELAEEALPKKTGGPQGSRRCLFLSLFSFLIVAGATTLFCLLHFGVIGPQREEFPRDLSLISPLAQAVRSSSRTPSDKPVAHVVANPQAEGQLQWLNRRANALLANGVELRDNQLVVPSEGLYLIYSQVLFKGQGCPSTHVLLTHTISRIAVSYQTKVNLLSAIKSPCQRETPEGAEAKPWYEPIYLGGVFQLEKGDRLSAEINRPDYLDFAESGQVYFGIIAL
Procedure, shortened: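 Read-out is HTRF, a TR-FRET sandwich of cryptate- and XL665-labeled anti-TNF-alpha antibodies detecting cytokine secreted by THP-1 cells. Cells had been incubated with test compounds at 37 C for 17 hrs beforehand.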

[18] = target: Nuclear receptor subfamily 1 group I member 2 (Rattus norvegicus) (UniProt Q9R1A7); assay: qHTS assay for small molecule activators of the rat pregnane X receptor (rPXR) signaling pathway (AID 651751; call rule not given here; further: 0% is about no effect); conditions: rPXR reporter cells, luciferase (One-Glo), 24 h
Sequence of Nuclear receptor subfamily 1 group I member 2 (Rattus norvegicus) (Q9R1A7 whole entry, looked up): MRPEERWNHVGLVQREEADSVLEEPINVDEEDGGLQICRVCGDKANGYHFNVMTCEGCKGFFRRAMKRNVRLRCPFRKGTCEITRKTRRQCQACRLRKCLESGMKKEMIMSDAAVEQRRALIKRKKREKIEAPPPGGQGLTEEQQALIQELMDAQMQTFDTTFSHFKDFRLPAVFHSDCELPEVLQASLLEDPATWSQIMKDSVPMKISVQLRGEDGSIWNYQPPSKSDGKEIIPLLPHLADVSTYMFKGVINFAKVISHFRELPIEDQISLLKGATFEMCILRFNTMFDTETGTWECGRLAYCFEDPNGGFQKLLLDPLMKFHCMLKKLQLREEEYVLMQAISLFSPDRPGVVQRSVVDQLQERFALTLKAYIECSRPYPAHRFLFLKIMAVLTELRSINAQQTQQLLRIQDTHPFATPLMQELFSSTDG

[19] = Cell Viability - SK-N-SH (AID 435; calls by dose curve;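 further: potency means the concentration at half of the fitted maximal effect; compound exposure lasted 40 h at 37 °C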); conditions: SK-N-SH neuroblastoma cell viability qHTS
Procedure, shortened: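 Human neuroblastoma line, 40 h exposure at 37 °C, ATP quantified via luciferase luminescence; DMSO and 100 uM tamoxifen define 0 and 100% inhibition for AC50 fitting.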

[20] = qHTS assay for cell viability of HEK293 cells (AID 743288); conditions: ATP luminescence (CellTiter-Glo), 18 h, stronger effect = lower value; further: on the % scale 0 is the no-effect control and ±100 the full control effect; nearly all actives have a fitted effect of over 50% in size
Procedure, shortened: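 Luminescent ATP quantitation served as the viability read-out. Cells (parental HEK293, 2,000/well) received compounds after at least 5 h at 37 C and were exposed for 18 h before a 30 min room-temperature reagent step.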

Clc1cc(Cl)c(Cl)c(Cl)c1
inactive: outcome [1] | Potency [2] | Potency [3] | Potency [4] | Potency [5] | Potency [6] | Potency [7] | Potency [8] | Potency [9] | Potency [10] | Potency [11] | Potency [12] | Potency [14] | activity change % (negative = inhibition) [16] -16.6% | outcome [17] | max response [18] -2.54%
-0.278%: max response [15]
0.707%: max response [13]

Cc1cc(Cl)ccc1O
-5.47%: max response [15]
-4.59%: max response [13]
inactive: Potency [19] > 92 µM | outcome [1] | Potency [2] | Potency [3] | Potency [4] | Potency [5] | Potency [6] | Potency [7] | Potency [8] | Potency [9] | Potency [10] | Potency [11] | Potency [12] | Potency [14] | activity change % (negative = inhibition) [16] -9.26% | outcome [17] | max response [20] -5.93% | max response [18] -0.864%

ClCC(Cl)CCl
0.286% and -10.8%: max response [15]
inactive: Potency [19] > 92 µM | outcome [1] | Potency [3] | Potency [4] | Potency [5] | Potency [6] | Potency [7] | Potency [8] | Potency [9] | Potency [10] | Potency [11] | Potency [12] | Potency [14] | activity change % (negative = inhibition) [16] 0.0158% and 2.43% | outcome [17] | max response [18] 8.27% and 1.68%
-14.4% and -17.5%: max response [13]

CCOP(=S)(OCC)Oc1nc(Cl)c(Cl)cc1Cl
-8.45% [middle of 4 runs]: max response [15]
-1.15%: max response [13]
inactive: Potency [19] > 92 µM | outcome [1] | Potency [2] | Potency [3] | Potency [4] | Potency [5] | Potency [6] | Potency [7] | Potency [8] | Potency [9] | Potency [10] | Potency [11] | Potency [12] | Potency [14] | activity change % (negative = inhibition) [16] 4.5% and 5.64% and -7.44% | outcome [17] | max response [20] -7.97% [middle of 4 runs] | max response [18] 6.81% [middle of 4 runs]

Nc1ccc([N+](=O)[O-])cc1[N+](=O)[O-]
inactive: outcome [1] | Potency [2] | Potency [3] | Potency [4] | Potency [5] | Potency [6] | Potency [7] | Potency [8] | Potency [9] | Potency [10] | Potency [11] | Potency [12] | Potency [14] | activity change % (negative = inhibition) [16] 0.221% | outcome [17]
-7.45%: max response [13]

CN(C)C(=O)Cl
inactive: outcome [1] | Potency [2] | Potency [4] | Potency [5] | Potency [6] | Potency [7] | Potency [8] | Potency [9] | Potency [10] | Potency [11] | Potency [12] | activity change % (negative = inhibition) [16] -23.4% | outcome [17] | max response [20] 4.48% | max response [18] -2.26%
-5.01%: max response [13]
3.53%: max response [15]

C=CCc1cc(OC)c2c(c1)OCO2
inactive: Potency [19] > 92 µM | outcome [1] | Potency [2] | Potency [3] | Potency [4] | Potency [5] | Potency [6] | Potency [7] | Potency [8] | Potency [9] | Potency [10] | Potency [11] | Potency [12] | Potency [14] | activity change % (negative = inhibition) [16] 4.98% | outcome [17] | max response [20] -6.53% | max response [18] -3.31%
-4.92%: max response [15]
-17.2%: max response [13]

OCCCCO
1.71%: max response [13]
inactive: outcome [1] | Potency [2] | Potency [3] | Potency [4] | Potency [5] | Potency [6] | Potency [7] | Potency [8] | Potency [9] | Potency [10] | Potency [11] | Potency [12] | Potency [14] | activity change % (negative = inhibition) [16] 10.4% | outcome [17] | max response [20] -3.14%
-5.28%: max response [15]

CCOP(=S)(OCC)SCCSCC
7.97% and -18.3%: max response [15]
inactive: Potency [19] > 92 µM | outcome [1] | Potency [2] | Potency [3] | Potency [4] | Potency [5] | Potency [6] | Potency [7] | Potency [8] | Potency [9] | Potency [10] | Potency [11] | Potency [12] | Potency [14] | activity change % (negative = inhibition) [16] 6.91% and -9.69% | outcome [17] | max response [20] -9.57% and -7.92% | max response [18] 1.52% and -3.09%
-7.08% and 7.34%: max response [13]

Clc1cccc2ccccc12
0.056%: max response [13]
-3.08%: max response [15]
inactive: Potency [19] > 92 µM | outcome [1] | Potency [2] | Potency [3] | Potency [4] | Potency [5] | Potency [6] | Potency [7] | Potency [8] | Potency [9] | Potency [10] | Potency [11] | Potency [12] | Potency [14] | activity change % (negative = inhibition) [16] -4.95% | outcome [17] | max response [20] -4.26% | max response [18] 3.21%
